# The whole screen tested about 370,000 compounds, of which about 3,000 (0.81%) were called active.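 The calls were made as follows: active = activity above about 14% (limit read from the data; passing the limit was not always enough); inactive = the rest.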 This excerpt belongs to a sample that is enriched for actives.
# Target: Nuclear receptor subfamily 1 group D member 1 (Homo sapiens) (UniProt P20393)
# Assay: modulators of Rev-erb alpha DNA binding, primary screen, biochemical, FITC-DNA, fluorescence polarization, uHTS (AID 1259318);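 also: 0% = DMSO wells with 35 nM protein and 100% = DMSO wells with 750 nM protein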
# Details: Rev-erbα–FITC-DNA binding, 90 min, at 10 µM, stronger effect = higher value
# Nuclear receptor subfamily 1 group D member 1 (Homo sapiens), sequence (P20393 whole entry, looked up): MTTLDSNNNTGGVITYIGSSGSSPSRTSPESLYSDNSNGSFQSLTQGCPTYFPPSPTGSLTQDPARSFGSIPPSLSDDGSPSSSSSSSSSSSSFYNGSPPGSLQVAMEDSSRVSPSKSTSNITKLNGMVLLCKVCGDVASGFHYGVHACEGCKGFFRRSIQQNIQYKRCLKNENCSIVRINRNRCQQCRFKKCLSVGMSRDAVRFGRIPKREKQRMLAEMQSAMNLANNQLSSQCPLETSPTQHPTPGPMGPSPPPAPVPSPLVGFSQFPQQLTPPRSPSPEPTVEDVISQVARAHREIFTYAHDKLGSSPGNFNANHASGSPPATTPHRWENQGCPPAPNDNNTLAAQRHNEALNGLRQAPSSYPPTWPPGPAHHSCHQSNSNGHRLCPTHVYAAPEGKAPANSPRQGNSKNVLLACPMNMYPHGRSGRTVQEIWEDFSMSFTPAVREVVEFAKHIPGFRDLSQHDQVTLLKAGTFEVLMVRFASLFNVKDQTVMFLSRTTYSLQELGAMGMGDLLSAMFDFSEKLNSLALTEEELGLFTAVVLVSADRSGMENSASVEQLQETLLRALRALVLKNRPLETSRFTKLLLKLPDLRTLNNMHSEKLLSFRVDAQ
row,Structure (SMILES),activity
1,CCOc1ccc(NC(=O)CSc2nncn2C)cc1,3.05% (inactive)
2,COCCOC(=O)c1c(C)oc2cc(Br)c(OCC(N)=O)cc12,-0.63% (inactive)
3,COc1ccc(S(=O)(=O)N2CCOCC2)cc1C(=O)NC1CCCCC1,-1.23% (inactive)
4,COc1ccc(OC)c(C2C3=C(N=c4s/c(=C\c5cccc(O)c5)c(=O)n42)c2ccccc2CC3)c1 (configuration not stated),-1.04% (inactive)
5,CN1/C(=c2/s/c(=C3/C(=O)N(c4ccccc4)NC3=Nc3ccccc3)n(C)c2=O)C(C)(C)c2ccccc21,42.5% (active)
6,O=C(Nc1ccc(F)cc1)C1CCCN(S(=O)(=O)c2ccc(-n3cnnn3)cc2)C1 (configuration not stated),4.65% (inactive)
7,CCn1c(SCC(C)=O)nc2sc3c(c2c1=O)CCCC3,-1.07% (inactive)
8,O=C(CSc1ncnc2c1oc1ccccc12)NC1CCCC1,-1.38% (inactive)
9,CCOC(=O)c1ccc(NC(=S)Nc2cc(C)cc(C)n2)cc1,25.7% (active)
10,Fc1c(F)c(C(F)(F)F)c(F)c(F)c1N1CCN(c2ccc3nnc(C(F)(F)F)n3n2)CC1,28.7% (active)
11,CCOC(=O)c1[nH]c2ccc(C)cc2c1N=C(C)N(C)C,0.97% (inactive)
12,Cc1nonc1OCCn1nnnc1N,0.14% (inactive)
13,FC(F)(F)c1cccc(NC(=S)OC2CCC23CCC(c2ccccc2)CC3)c1 (configuration not stated),5.79% (inactive)
14,COC(=O)c1cc(S(=O)(=O)N2CCN(c3cc(C)ccc3C)CC2)c[nH]1,11.2% (inactive)
15,C=CCn1c(=NC(=O)c2ccc(S(=O)(=O)N3CCCC3)cc2)sc2cc(NC(C)=O)ccc21,51.5% (active)
16,CC(=O)C1=C(C)N(Cc2ccccc2)C(=S)NC1c1cccc(Br)c1 (configuration not stated),-3.28% (inactive)
17,CC(NCc1ccco1)C(=O)N1CCCCC1 (configuration not stated),-4.97% (inactive)
18,CCCCCn1nnnc1C1c2ccccc2C(=O)N1Cc1ccco1 (configuration not stated),17.3% (active)
19,Cc1[nH]c2ccccc2c1C(=O)c1cc([C@H](NC(=O)OC(C)(C)C)C(C)C)sc1N,8.9% (inactive)

row,Structure (SMILES),activity
1,Cc1ccc(-c2noc(CCC(=O)Nc3ccccc3N3CCN(C)CC3)n2)cc1,3.69% (inactive)
2,COc1cc(OC)cc(-c2c(C#Cc3ccsc3)c3cc(-c4ccc(OC)cc4F)ccc3n2C)c1,-0.12% (inactive)
3,CC(C)CCn1c(CN(C)Cc2ccccc2)nc2c1c(=O)n(C)c(=O)n2C,3.74% (inactive)
4,COCc1c(C(=O)N/N=C/C2CC=CCC2)nnn1-c1nonc1N (configuration not stated),-3.01% (inactive)
5,COc1ccc(CN(C(=O)CSc2nnc(-c3ccc(OC)c(OC)c3)o2)c2ccc(F)cc2)cc1,4.8% (inactive)
6,COC(=O)/C(=C1\Oc2ccc(C(C)(C)C)cc2S1)C(F)(F)F,2.88% (inactive)
7,COc1ccc(CNC(=O)CCC(=O)Nc2nnc(C(C)C)s2)cc1,-2.06% (inactive)
8,COc1ccc(Cl)cc1-c1cc(C(=O)Nc2cc(OC)c(OC)c(OC)c2)[nH]n1,0.68% (inactive)
9,CCOC(=O)C1=C(c2ccccc2)O/C(=C(/C(=O)OC)C(F)(F)F)S1,23.2% (active)
10,Cc1sc2ncnc(N3CCC(C(=O)Nc4nc5ccc(Cl)cc5s4)CC3)c2c1C,42.2% (active)
11,CCc1c(-c2ccc(F)cc2)ncn1Cc1cccc(-c2ccccc2)c1,-5.19% (inactive)
12,CCOC(=O)NC(=O)CSc1nnc(SCCC(=O)O)s1,0.79% (inactive)
13,O=S(=O)(c1ccc(Br)cc1)c1nc(-c2ccccc2)oc1NCc1cccnc1,27.6% (active)
14,CC(C(=O)N=Nc1c(O)n(C)c2ccc(Br)cc12)n1cnc2ccccc2c1=O (configuration not stated),2.88% (inactive)
15,CC(C)(C)c1ccc(C(=O)Nc2cc(Cl)c(Br)cc2C(=O)O)cc1,-8.64% (inactive)
16,CCN(CC)S(=O)(=O)c1ccc(OC(C)C)c(N)c1,-2.29% (inactive)
17,Cc1cc(NC(=O)CSc2nc(=O)cc(N)n2-c2ccc(F)cc2)no1,-4.08% (inactive)
18,COc1ccc(/C=C2\CC3(OC(C)=O)CCCN2C3)cc1 (configuration not stated),1.87% (inactive)
19,Cc1cc(C)c(C(=O)CSc2nc(C)cc(=O)[nH]2)c(C)c1,-1.57% (inactive)

row,Structure (SMILES),activity
1,O=C(CCn1c(SCC(=O)c2ccccc2)nc2ccccc2c1=O)NCc1ccc(F)cc1,26.1% (active)
2,CCOc1nc(-c2ccc(OC)cc2)ccc1-c1noc(-c2cc(OC)c(OC)c(OC)c2)n1,26.3% (active)
3,Cc1cccc(C(=O)Nc2ccccc2C(=O)NCc2cccnc2)c1,0.06% (inactive)
4,CCOc1ccc(-n2c(SCC(=O)Nc3cc(C)c(NC(=O)c4ccccc4)cc3OC)nnc2-c2cccc(Cl)c2)cc1,-3.54% (inactive)
5,COC(=O)c1ccc(NC(=O)c2cc(Cl)ccc2OC)cc1,46.1% (active)
6,C=CCNC(=O)C12CC3CC(C1)CC(C(=O)NCC=C)(C3)C2,1.74% (inactive)
7,CS(=O)(=O)c1ccc(Cl)c(NC(=O)COC(=O)c2ncc(Cl)c(Cl)c2Cl)c1,-0.27% (inactive)
8,COc1ccc(C(=O)CSc2nnnn2C)c(OC)c1,1.25% (inactive)
9,COc1ccc(CNC(=O)CN2CCC(n3nnc4cc(F)ccc43)CC2)cc1,0.03% (inactive)
10,CC(=O)c1ccc(N2CCN(S(=O)(=O)c3ccc4c(c3)CC(=O)N4C)CC2)cc1,1.85% (inactive)
11,Cc1cc(Br)ccc1NC(=O)c1cnc(N2CCN(c3ccccn3)CC2)c2ccccc12,0.52% (inactive)
12,Cn1nccc1NS(=O)(=O)c1ccc(F)cc1,3.3% (inactive)
13,COC(=O)C(C)Sc1ccc2nnc(-c3cccc(F)c3)n2n1 (configuration not stated),1.26% (inactive)
14,O=C(O)CCCCC(=O)O,-0.86% (inactive)
15,COC(=O)c1sc(NC(=O)c2ccc(OC)cc2OC)nc1C,28.7% (active)
16,FCOC(C(F)(F)F)C(F)(F)F,2.75% (inactive)
17,Cc1ccn2c(=O)nc(SCC(=O)NCc3ccc4c(c3)OCO4)nc2c1,-6.16% (inactive)
18,Cc1ccc(CNC(=O)CC(NC(=O)c2ccccc2)c2ccccc2)cc1 (configuration not stated),-3.7% (inactive)
19,O=C(Nc1cc(S(=O)(=O)N2CCOCC2)ccc1OCC(F)(F)F)c1ccc(N2CCCC2=O)cc1,3.86% (inactive)

# — PubChem BioAssay AID1259318 (Sanford-Burnham Center for Chemical Genomics, 2017)
